These results are taken from the supplement of paper PMC7156485.

What all share (details): concentration: 10 µM; 24 h
Assay [1] concerns HCC1569. Kind of assay: cell number relative to DMSO (% of DMSO); higher = more cells (less growth inhibition / toxicity). The method in brief:
(§1)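 Treatment: HCC1569 and TDF cells, 800 per well in 384-well plates with RPMI and 10% FBS, were given compounds at 10 µM for 24 h at 37 °C, in triplicate. Readout: after 3.7% formaldehyde fixation, cells were stained with a rabbit anti-H1.0 antibody, an AlexaFluor 647 secondary and DAPI. Reported values are H1.0 nuclear intensity or cell number as percent of the plate control, taken as the median of replicates, with positional smoothing for HCC1569.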

The subject of assay [2] is TDF. The description is as above. The essentials:
as §1

Assay [3] has as its system TDF. Kind of assay: H1.0 immunofluorescence intensity relative to DMSO (% of DMSO); higher = stronger H1.0 induction, active = 120 or more. The essentials: as §1
Assay [4] deals with HCC1569. The experiment in a line: H1.0 immunofluorescence intensity relative to DMSO (% of DMSO); higher = stronger H1.0 induction, active = 140 or more. The essentials:
as §1

± gives the standard deviation of the averaged measurements.
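For H1.0 immunofluorescence intensity relative to DMSO in this document: TDF is a line of transformed human dermal fibroblasts of mesenchymal origin.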
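For cell number relative to DMSO in this document: TDF denotes transformed human dermal fibroblasts of mesenchymal origin.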

Regarding `CC(C)NP(=O)(NC(C)C)OP(=O)(NC(C)C)NC(C)C` [Tetraisopropyl pyrophosphoramide], the cell number in assay [1] is 99.2; in assay [2] it was 104. Also, the H1.0 immunofluorescence intensity in assay [3] is 94.9 (inactive); in assay [4], 105 (inactive).

Turning to `CC(N)C(O)c1ccccc1` (configuration not stated) [Phenylpropanolamine], the cell number was 102 in assay [1] and 94 in assay [2]. Further, the H1.0 immunofluorescence intensity in assay [3] was 100 (inactive); in assay [4] it was 99.8 (inactive).

On to `CC12CCC3C(CCC4=C(O)C(=O)CCC43C)C1CCC2=O` (configuration not stated) [4-Androsten-4-ol-3,17-dione], for which the cell number in assay [1] was 102; in assay [2], 96.7. The H1.0 immunofluorescence intensity in assay [3] was 93.4 (inactive); in assay [4], 89.7 (inactive).

`CN1C2CC(=O)CC1C(O)C2` (configuration not stated) [6-Hydroxytropinone]: the cell number worked out at 103 in assay [1] and 111 in assay [2]. Moreover, the H1.0 immunofluorescence intensity is 88.5 (inactive) in assay [3] and 89.2 (inactive) in assay [4].

`Cc1ncc(CNC(=O)N(CCCl)N=O)c(N)n1.Cl` [Nimustine hydrochloride]: the cell number in assay [1] was found to be 97.8; in assay [2], 64.7. Besides, the H1.0 immunofluorescence intensity in assay [3] was 104 (inactive); in assay [4] it was 94.4 (inactive).

As to `CCCCCCCCC(=O)NCc1ccc(O)c(OC)c1` [N-Vanillylnonanamide], the cell number turned out to be 76.7 in assay [1] and 81.3 in assay [2]. The H1.0 immunofluorescence intensity in assay [3] was 107 (inactive); in assay [4] it was 160 (active).

Regarding `O=C(O)C1C2CCC(O2)C1C(=O)O` (configuration not stated) [Endothall], the figures for the cell number in assay [1] and in assay [2] were 97.6 and 97.8, respectively. The values for the H1.0 immunofluorescence intensity in assay [3] and in assay [4] were 108 (inactive) and 129 (inactive), respectively.

`CC1=C2C(=O)C3C(CC=C4CC(O)CCC43C)C2CCC12OC1CC(C)CNC1C2C` (configuration not stated) [Jervine]: the cell number in assay [1] came to 97.9; in assay [2] it was 104. Also, the H1.0 immunofluorescence intensity in assay [3] was 94.3 (inactive); in assay [4] it was 92 (inactive).

`Cc1sc2c(c1C)C(c1ccc(Cl)cc1)=N[C@@H](CC(N)=O)c1nnc(C)n1-2`: the cell number in assay [1] worked out at 79.2; in assay [2], 67.9. Besides, the H1.0 immunofluorescence intensity is 141 (active) in assay [3] and 220 (active) in assay [4].

`COC(=O)CC(O)(CCC(C)(C)O)C(=O)OC1C(OC)=CC23CCCN2CCc2cc4c(cc2C13)OCO4` (configuration not stated) [Harringtonine]: the cell number amounted to 56.5 in assay [1] and 29.9 in assay [2]. The figures for the H1.0 immunofluorescence intensity in assay [3] and in assay [4] were 107 (inactive) and 90 (inactive), respectively.

In the case of `NCCc1c[nH]c2ccc(C(N)=O)cc12.O=C(O)C=CC(=O)O` [5-Carboxamidotryptamine maleate], the figures for the cell number in assay [1] and in assay [2] were 100 and 103, respectively. Further, the H1.0 immunofluorescence intensity in assay [3] was 91.3 (inactive); in assay [4], 87.6 (inactive).

Turning to `C[N+]1(C)C2CCC1CC(OC(=O)C(CO)c1ccccc1)C2.O=[N+]([O-])[O-]` (configuration not stated) [Atropine methyl nitrate], the cell number in assay [1] was 101; in assay [2] it was 113. Moreover, the H1.0 immunofluorescence intensity in assay [3] was 94.9 (inactive); in assay [4] it was 89.7 (inactive).

On to `O=C(NCCN1CCC2(CC1)C(=O)NCN2c1cccc(F)c1)c1ccc(F)c(F)c1`, for which the figures for the cell number in assay [1] and in assay [2] were 92.7 and 92.3, respectively. Also, the H1.0 immunofluorescence intensity in assay [3] is 110 (inactive); in assay [4], 107 (inactive).

Regarding `CN1CCC(c2c[nH]c3ccc(O)cc23)CC1.O=C(O)C=CC(=O)O`, the cell number in assay [1] and in assay [2] was 101 throughout. Further, the values for the H1.0 immunofluorescence intensity in assay [3] and in assay [4] were 93.8 (inactive) and 82.3 (inactive), respectively.

On to `C=CCN1CC(C)N(C(c2ccc(C(=O)N(CC)CC)cc2)c2cccc(OC)c2)CC1C` (configuration not stated), for which the cell number in assay [1] and in assay [2] was 102 throughout. The results for the H1.0 immunofluorescence intensity in assay [3] and in assay [4] were 96.5 (inactive) and 87.8 (inactive), respectively.

For `COc1cccc2c1cc([N+](=O)[O-])c1c(C(=O)O)cc3c(c12)OCO3` [Aristolochic acid A], the cell number in assay [1] was determined as 102; in assay [2], 110. Further, the H1.0 immunofluorescence intensity in assay [3] was 98.4 (inactive); in assay [4], 91.2 (inactive).

For `COc1ccc(C(CN(C)C)C2(O)CCCCC2)cc1` (configuration not stated) [Venlafaxine], the cell number in assay [1] stood at 102; in assay [2], 107. The H1.0 immunofluorescence intensity in assay [3] is 106 (inactive); in assay [4], 110 (inactive).

`Cl.Cl.Oc1ccc2c3c1OC1c4[nH]c5c(c4CC4(O)C(C2)N(CC2CC2)CCC314)CC1(O)C2Cc3ccc(O)c4c3C1(CCN2CC1CC1)C5O4` (configuration not stated) [nor-Binaltorphimine dihydrochloride]: the cell number in assay [1] is 106; in assay [2] it was 114. In addition, the H1.0 immunofluorescence intensity in assay [3] is 94.9 (inactive); in assay [4] it was 89.7 (inactive).

On to `Cl.Cl.NNCc1cccc(O)c1` [3-Hydroxybenzylhydrazine dihydrochloride], for which the values for the cell number in assay [1] and in assay [2] were 46.1 and 48.9, respectively. For the same molecule, the H1.0 immunofluorescence intensity in assay [3] was 117 (inactive); in assay [4] it was 104 (inactive).

`CC(=O)C1CCC2C3CCC4CC(O)CCC4(C)C3CCC12C` (stereo not drawn) [5alpha-Pregnan-3alpha-ol-20-one]: the values for the cell number in assay [1] and in assay [2] were 98.3 and 107, respectively. For the same molecule, the H1.0 immunofluorescence intensity was 90.5 (inactive) in assay [3] and 102 (inactive) in assay [4].

As for `O=C1CSC(c2ccccc2Cl)c2cc(Cl)ccc2N1` (configuration not stated), the cell number in assay [1] is 103; in assay [2], 105. Besides, the figures for the H1.0 immunofluorescence intensity in assay [3] and in assay [4] were 95.3 (inactive) and 115 (inactive), respectively.

On to `NC(=O)c1cc(N2CC2)c([N+](=O)[O-])cc1[N+](=O)[O-]`, for which the cell number stood at 96.1 in assay [1] and 94 in assay [2]. Also, the H1.0 immunofluorescence intensity in assay [3] is 89.4 (inactive); in assay [4], 91.7 (inactive).

Consider `CN1CCc2cc3c(cc2C1C1OC(=O)c2c1ccc1c2OCO1)OCO3` (single isomer, unassigned; (+)) [(+)-Bicuculline], for which the cell number in assay [1] was 92.1 ± 16; in assay [2], 89.1 ± 15. Further, the H1.0 immunofluorescence intensity in assay [3] is 98.9 (inactive); in assay [4] it was 92.6 (inactive).
